Inconclusive results are not listed. A call without a number means that no potency is given here. Active and inactive are the calls of the source. Calls come from the whole dose curve; as a rule, active = well fitted inhibition curve with a large enough effect; inconclusive = small, poorly fitted or top-dose-only effect; inactive = flat fitted curve, though single readings scatter.
Assays:
[1] = target: Glutathione peroxidase 1 (Homo sapiens) (UniProt P07203); assay: Primary qHTS Assay for Inhibitors of Recombinant Selenoprotein Glutathione Peroxidase 1 (GPX1) (AID 1845191); note: potency is the fitted concentration of half-maximal effect
Sequence of Glutathione peroxidase 1 (Homo sapiens) (P07203 whole entry, looked up): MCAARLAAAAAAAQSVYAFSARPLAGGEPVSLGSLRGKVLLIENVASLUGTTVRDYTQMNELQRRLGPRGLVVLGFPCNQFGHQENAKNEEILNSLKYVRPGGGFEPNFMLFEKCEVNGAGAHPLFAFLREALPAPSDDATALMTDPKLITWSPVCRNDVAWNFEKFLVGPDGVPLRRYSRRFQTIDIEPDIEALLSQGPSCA
How it was run: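 GPX1 10 nM, GR 100 nM, GSH 1 mM, NADPH 0.5 mM, CHP 0.5 mM (final). 30-min cpd preincubation, RT. Ex340/Em450 read t=0, t=15 min.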

[2] = target: Phospholipid hydroperoxide glutathione peroxidase GPX4 (Homo sapiens) (UniProt P36969); assay: Primary qHTS Assay for Inhibitors of Recombinant Selenoprotein Glutathione Peroxidase 4 (GPX4) (AID 1845192)
Sequence of Phospholipid hydroperoxide glutathione peroxidase GPX4 (Homo sapiens) (P36969 whole entry, looked up): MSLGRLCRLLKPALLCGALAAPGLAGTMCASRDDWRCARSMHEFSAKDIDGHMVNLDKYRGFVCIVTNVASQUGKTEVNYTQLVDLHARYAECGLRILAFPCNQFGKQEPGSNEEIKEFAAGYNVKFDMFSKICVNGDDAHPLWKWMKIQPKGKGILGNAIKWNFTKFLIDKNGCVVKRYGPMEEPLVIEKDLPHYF
How it was run: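 qHTS, GR-coupled: GPX4 200 nM + cpd 30 min RT → GSH 1 mM, NADPH 0.5 mM, GR 100 nM → CHP 0.5 mM start; fluor 340/450 at t0 and t15 min; no-enzyme wells as control.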
Note: nearly all actives have a fitted effect of over 65% in size.

Row | Compound | Potency [1] | Potency [2]
1 | CCCN(CCC)C(=O)C(CCC(=O)OCCCN1CCN(CCOC(=O)Cc2c(C)n(C(=O)c3ccc(Cl)cc3)c3ccc(OC)cc23)CC1)NC(=O)c1ccccc1 (stereo not drawn) | inactive | inactive
2 | CC(=O)CC/C=C(\C)CC/C=C(\C)CC/C=C(\C)CCC=C(C)C | inactive | inactive
3 | O=C(CCCCCCCCC#CI)Oc1ccccc1 | inactive | 
4 | CCNC(=O)NCCCOc1cccc(CN2CCCCC2)c1 | inactive | inactive
5 | CCC[C@H](N[C@@H](C)C(=O)N1[C@H](C(=O)O)C[C@@H]2CCCC[C@@H]21)C(=O)OCC | inactive | inactive
6 | CC(C)C(=O)Nc1cccc(C2CN3CCSC3=N2)c1 (stereo not drawn) | inactive | 
7 | CC[N+]1(CC)CCC(=C(c2ccccc2)c2ccccc2)C1C (stereo not drawn) | inactive | inactive
8 | O=C(O)CNC(=O)CNC(=O)CNC(=O)CSC(=O)c1ccccc1 | inactive | 
9 | CCc1cc(S(=O)(=O)O)c2cc(C(C)C)cccc1-2 | inactive | inactive
10 | C/C(=C(/OCCOc1ccc(Cl)cc1)c1ccc(Cl)cc1Cl)n1ccnc1 | inactive | inactive
11 | CO/N=C(/C(=O)N[C@@H]1C(=O)N2C(C(=O)O)=C(Cn3nnc(C)n3)CS[C@H]12)c1csc(N)n1 | 14.3 µM (active) | inactive
12 | O=C(C1CCCCC1)N1CC(=O)N2CCCc3ccccc3C2C1 (stereo not drawn) | inactive | inactive
13 | CC1CCCCN1CCCOC(=O)c1ccc(OC2CCCCC2)cc1 (stereo not drawn) | inactive | inactive
14 | COc1ccc2c(c1)c(CC(=O)OC/C=C(\C)CC/C=C(\C)CCC=C(C)C)c(C)n2C(=O)c1ccc(Cl)cc1 | inactive | inactive
15 | CNC(=O)c1cnn(-c2nc(N)c3ncn([C@@H]4O[C@H](CO)[C@@H](O)[C@H]4O)c3n2)c1 | inactive | inactive
16 | Cc1ccc(C(=O)Oc2ccc(C(O)CNC(C)(C)C)cc2OC(=O)c2ccc(C)cc2)cc1 (stereo not drawn) | inactive | inactive
17 | C[N+]1(C)CCC(OC(=O)C(O)(c2ccccc2)C2CCCC2)C1 (stereo not drawn) | inactive | inactive
18 | CO[C@@H]1[C@@H](O[C@@H]2O[C@H](C)[C@@H](O[C@H]3C[C@@](C)(O)[C@@H](O)[C@H](C)O3)[C@H](N(C)C)[C@H]2O)[C@@H](CC=O)C[C@@H](C)[C@@H](O[C@@H]2CC[C@H](N(C)C)[C@@H](C)O2)/C=C/C=C/C[C@@H](C)OC(=O)C[C@H]1OC(C)=O | inactive | inactive
19 | CCOC(=O)[C@H](CCc1ccccc1)N[C@@H](C)C(=O)N(CC(=O)O)C1Cc2ccccc2C1 | inactive | inactive
20 | O=C(O)CCC(=O)OC[C@@H](NC(=O)C(Cl)Cl)[C@H](O)c1ccc([N+](=O)[O-])cc1 | inactive | inactive
21 | CC1(C)O[C@@H]2C[C@H]3[C@@H]4C[C@H](F)C5=CC(=O)C=C[C@]5(C)[C@@]4(F)[C@@H](O)C[C@]3(C)[C@]2(C(=O)CO)O1 | inactive | inactive
22 | OC(CCCN1CCCCC1)(c1ccccc1)c1ccccc1 | inactive | inactive
23 | CNC[C@H](O)[C@@H](O)[C@H](O)[C@H](O)CO | inactive | inactive

Reference: PubChem BioAssay (NCATS)
